For this experiment, the target named is Protein phosphatase methylesterase 1 (Homo sapiens) (UniProt Q9Y570). The experiment is described as follows: PME-1 inhibitor activity retest, confirmation, biochemical, fluorescence polarization, FP-Rh probe, triplicate (AID 2171).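 Note: 0% = enzyme with DMSO and 100% = wells lacking PME-1.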 The note with it: recombinant PME-1, FP-Rh probe fluorescence polarization; at 5.9 µM; active compounds read high.

By inhibition is commonly meant the relative decrease from the control value, in per cent.

Unmarked numbers belong to inactive results. Active and inactive are the calls of the source.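 Rule for the calls: active = inhibition above the hit cutoff set in the earlier primary screen (cut at about 27% in these data); inactive = the rest.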

Protein phosphatase methylesterase 1 (Homo sapiens), sequence (Q9Y570 whole entry, looked up): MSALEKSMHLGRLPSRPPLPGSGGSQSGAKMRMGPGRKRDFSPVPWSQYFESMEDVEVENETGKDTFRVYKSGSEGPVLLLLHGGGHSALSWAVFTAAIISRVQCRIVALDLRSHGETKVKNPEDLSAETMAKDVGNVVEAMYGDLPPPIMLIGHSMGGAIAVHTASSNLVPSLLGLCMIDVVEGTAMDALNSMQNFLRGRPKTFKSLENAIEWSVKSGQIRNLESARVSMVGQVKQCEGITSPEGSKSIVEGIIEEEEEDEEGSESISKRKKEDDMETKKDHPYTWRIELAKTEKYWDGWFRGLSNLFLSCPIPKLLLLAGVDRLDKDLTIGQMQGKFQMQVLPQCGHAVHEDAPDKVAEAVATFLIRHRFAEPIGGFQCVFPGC

In the case of `Cc1cc(O)c(NC(=S)NC(=O)c2ccc(-c3ccc(Cl)cc3)o2)cc1C`, the inhibition is 42.2% (active). As for `COc1ccc(Nc2cnn(-c3nc4ccccc4s3)c(=O)c2Cl)cc1`, the inhibition was 37.3% (active). Consider `CCOC(=O)c1sc(N/N=C/c2cc(Br)c(O)c(OC)c2)nc1C`, for which the inhibition was 21.6%. The value for `Cc1cc(NC(=O)CSc2nc3ccccc3c(=O)n2C2CCCC2)no1` was 3.59%; that for `Cc1cc(N)ccc1N1CCCC1` was 7.13%; that for `Cc1ccc(NC(=O)COC(=O)c2cccc3c2C(=O)c2ccccc2C3=O)c(C)c1` was 91.2% (active). Consider `O=[N+]([O-])c1ccc(C2Nc3cccc4cccc(c34)N2)cc1`, for which the inhibition was 35.9% (active). The figure for `O=C(Nc1cccc(C(F)(F)F)c1)c1ccc2nc(-c3ccco3)c(-c3ccco3)nc2c1` is -3.36%; for `COc1ccc(-c2nc(-c3cccs3)c(-c3cccs3)[nH]2)cc1O` it is 39.6% (active); for `O=[N+]([O-])c1cc(Br)c(O)c(/C=N/Nc2nnnn2-c2cccc3ccccc23)c1` it is 43.7% (active). The figure for `COc1ccc(/C=N\NC(=O)c2cc(O)c(O)c(O)c2)cc1COc1ccc(C(=O)OCC(C)C)cc1` is -24.1%; for `N#CC1=C(N)C(C#N)(C#N)C(c2cccnc2)C2CN(C(=O)OCc3ccccc3)CC=C12` (centres undefined) it is 35.5% (active); for `Cc1cc(C)cc(NC(=S)NCCc2c[nH]c3ccccc23)c1` it is 25.5%. The figure for `CCNc1ccccc1CP(=O)(c1ccccc1)c1ccccc1O` (centres undefined) is 8.88%.

Regarding `COc1ccc(-c2cc(C(=O)N3CCN(C(=O)c4ccccc4F)CC3)[nH]n2)cc1`, the inhibition is 21.7%. The value for `C/C(=N/NC(=O)c1cc2ccccc2cc1O)C1C(=O)c2ccccc2C1=O` was 68.6% (active); that for `O=C(O)c1ccc(N/N=C/c2cn(Cc3ccccc3F)c3ccccc23)cc1` was 93.4% (active); that for `Fc1ccc2nc(Nc3nc4cc5c(cc4s3)OCCO5)sc2c1` was 77.5% (active). The value for `O=C1c2c(O)cccc2Cc2cccc(O)c21` was 23.4%. For `COc1cc2c(C#N)c(N3CCc4ccccc4C3)nc(N)c2c(N)n1`, the inhibition was 32.4% (active). Turning to `CCCCN(CCCC)CCNC(=O)c1cn(C)c2ccc(S(=O)(=O)N(C)C3CCCCC3)cc2c1=O`, the inhibition is 58.5% (active).

Consider `O=[N+]([O-])c1ccccc1N/N=C/c1c[nH]c2ccccc12`, for which the inhibition is 42.3% (active). Take `Nc1c(C(=O)Nc2ccc(F)cc2)sc2nc(-c3ccco3)ccc12`: the inhibition is 49.6% (active). As for `O=[N+]([O-])c1ccc(N/N=C/c2ccccc2O)cc1`, the inhibition was 10.8%.

Regarding `COc1cc(/C=N/NC(=S)Nc2cccc(S(=O)(=O)N(C)C)c2)ccc1O`, the inhibition was 14.1%. The figure for `O=C1NC(=S)/C(=C\c2ccc(-c3ccccc3Cl)o2)S1` is 33.2% (active). The value for `C/C(=N\Nc1ccc(C(=O)O)cc1)c1ccc2c(c1)Nc1ccccc1S2` was 30.5% (active); that for `CCNc1c2c3c(cccc3n(C)c1=O)C(=O)c1ccccc1-2` was 80.2% (active); that for `Nc1cc(C(=O)O)c(N)c2c1C(=O)c1ccccc1C2=O` was 96.8% (active).

As for `CC1Oc2ccccc2C=C1/C=N/Nc1ccc(C(=O)O)cc1` (centres undefined), the inhibition was 34.8% (active). Take `COc1ccc(O)c(/C=N/Nc2nc(C)cc(-c3ccccc3)n2)c1`: the inhibition is 39% (active). The value for `Cc1c(C(=O)OC/C(O)=C(\C#N)c2nc3ccccc3[nH]2)oc2ccccc12` was -5.29%; that for `COc1cccc(C(=O)Oc2ccc(/C=N/Nc3ccc(C(=O)O)cc3)cc2OC)c1` was 36.3% (active). The figure for `O=C1CN(C(=O)c2ccccc2F)C(c2ccccc2)c2cc(F)ccc2N1` (centres undefined) is 16.4%. As to `CCCCCCC(=O)Nc1nc(C)c(-c2csc(Nc3cc(OC)ccc3OC)n2)s1`, the inhibition is 65% (active).

With `O=C(N/N=C/c1c[nH]c2ccccc12)c1ccc([N+](=O)[O-])cc1Cl`, the inhibition was 20.6%.

For the molecule `CCc1ccc(NC(=O)Nc2cccs2)cc1`, the inhibition is 17.9%. On to `CCCOc1ccc([C@@H]2C3CN(C(=O)OCC)CC=C3C(C#N)=C(N)C2(C#N)C#N)cc1OC` (some centres undefined), for which the inhibition is 53.6% (active).

Consider `Cc1ccc(Nc2nnc(SCC(=O)c3ccc(O)cc3O)s2)cc1`, for which the inhibition is 40.8% (active). Consider `N#C/C(N=Nc1ccccc1O)=N\Nc1ccccc1O`, for which the inhibition is 53.1% (active). The figure for `O=C(CNc1ccc(F)cc1)N/N=C/c1c(O)ccc2ccccc12` is 16.3%; for `Fc1cc(F)c2nc(Nc3nc4cc5c(cc4s3)OCO5)sc2c1` it is 29.5% (active); for `CCc1ccc2nc3sc(C(=O)Nc4nnc(CC)s4)c(N)c3cc2c1` it is 57.6% (active). With `Nc1ccc2nc(-c3cccc(-c4nc5ccc(N)cc5[nH]4)c3)[nH]c2c1`, the inhibition was 94.1% (active).

Regarding `N[C@H](CSCc1ccccc1)C(=O)Nc1ccc([N+](=O)[O-])cc1`, the inhibition is -1.96%.

With `Cc1ccccc1NC1=C/C(=N\S(=O)(=O)c2ccc(C(=O)O)cc2)c2ccccc2C1=O`, the inhibition was 40% (active). With `Cc1nc(S/C(=C/c2ccc(-c3cc(Cl)ccc3C)o2)C(=O)O)n[nH]1`, the inhibition was 26.7% (active). For `Oc1[nH]c2ccccc2c1N=Nc1ncnc2c1oc1ccccc12`, the inhibition was 35% (active). Take `COc1cc2cc3c(N)c(C(=O)NCc4ccco4)sc3nc2cc1OC`: the inhibition was 110% (active). With `O=C(NC(C(=O)N/N=C/c1cc([N+](=O)[O-])ccc1O)c1n[nH]c(=O)c2ccccc12)c1ccccc1` (centres undefined), the inhibition is 58.3% (active).

For the molecule `COc1ccc(NC(=O)C2CCN(C(=O)c3cccs3)CC2)cc1OC`, the inhibition is 5.2%. As to `CCc1ccc(CNc2ccc(O)cc2)cc1`, the inhibition was 7.5%. `Oc1ccc(-c2cnc(-c3ccc(O)cc3)nc2)cc1`: the inhibition was 16.1%. As for `COC(=O)c1ccc(NC(=O)Nc2ccc(OC)cc2)cc1`, the inhibition is 23.2%.

On to `c1ccc(-c2ccc(C3CCCN3)cc2)cc1` (centres undefined), for which the inhibition was 0.67%. `O=C(c1ccccc1F)N1CCN(Cc2nc3sc4c(c3c(=O)[nH]2)CCCC4)CC1`: the inhibition is 19.9%.

For the molecule `CCN(CC)C(=O)c1csc(Nc2cccc3ccccc23)n1`, the inhibition is 23.8%.

Turning to `Cc1ccc2nc(-c3sc4nc(C)cc(C)c4c3N)[nH]c2c1`, the inhibition is 18.2%. On to `O=C(O)c1ccc(-c2ccc(/C=N/Nc3ccc([N+](=O)[O-])cc3)o2)cc1`, for which the inhibition is 33.5% (active).

For the molecule `COc1ccc(NC(=O)Nc2nnc(N3CCCCC3C)s2)cc1OC` (centres undefined), the inhibition was 43.7% (active). The value for `Nc1[nH]n(-c2ccccc2)c(=O)c1N=Nc1ccc2c(c1)OCO2` was 39.8% (active); that for `COc1ccccc1NC(=O)CCC(=O)Nc1nnc(C(F)(F)F)s1` was 4.64%; that for `COc1ccc(NC(=O)c2c[nH]n3c(=O)cc(C4CCN(C(=O)OC(C)(C)C)CC4)nc23)cc1Cl` was 25.1%. As to `CCN(CC)C(=S)Sc1c(-c2ccccc2)c2cc(Cl)ccc2[nH]c1=O`, the inhibition was 39.7% (active).

The record behind these values is PubChem BioAssay.
